High-throughput results: PubChem, National Center for Advancing Translational Sciences (NCATS)
rTrxR1 inhibitor: inhibitors of rat thioredoxin reductase 1; O89049; recombinant rTrxR1, NADPH fluorescence consumption, selenite substrate; Potency, µM (series often up to 114 µM), without a hit: top-dose activity change, negative = inhibition, actives largely listed as inhibitors; 390,000 compounds, 1% hits; further: on the % scale 0 is the no-effect control and ±100 the full control effect; nearly all actives have a fitted effect of over 65% in size
Target sequence (O89049 whole entry, looked up): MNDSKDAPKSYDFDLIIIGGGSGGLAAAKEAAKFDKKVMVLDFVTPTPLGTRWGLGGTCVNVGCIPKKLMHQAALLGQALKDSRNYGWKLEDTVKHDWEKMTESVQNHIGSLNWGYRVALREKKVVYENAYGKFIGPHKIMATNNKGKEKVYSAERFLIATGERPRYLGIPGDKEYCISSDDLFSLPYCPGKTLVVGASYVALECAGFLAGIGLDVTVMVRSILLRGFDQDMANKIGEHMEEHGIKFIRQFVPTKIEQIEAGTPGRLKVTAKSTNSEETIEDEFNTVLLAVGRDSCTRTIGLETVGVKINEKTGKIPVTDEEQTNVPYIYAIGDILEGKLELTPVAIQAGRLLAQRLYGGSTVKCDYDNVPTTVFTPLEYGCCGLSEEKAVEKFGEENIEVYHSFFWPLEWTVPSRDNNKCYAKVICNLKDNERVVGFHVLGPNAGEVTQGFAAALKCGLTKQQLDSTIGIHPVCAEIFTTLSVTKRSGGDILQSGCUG
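Rat TrxR1 (90 nM in the dispensed reagent) was pre-reduced with 400 uM NADPH for 5 min at room temperature, then incubated with compound for 15 min. After 400 uM selenite was added, NADPH fluorescence (Ex 340/Em 450 nm) was followed for 8 min.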
Vif-A3F inh: blocks the Vif interaction with APOBEC3F. AID 602313. HeLa A3F-eYFP + Vif (tagged APOBEC3F with the HIV-1 protein that degrades it), YFP fluorescence increase. 390,000 compounds, 0.2% hits. Potency, µM (series often up to 46.1 µM), for the others: at the highest dose activity, negative = active; further: % of control where 0% means no effect; nearly all actives have a fitted effect of over 65% in size
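Fluorescence increase (Ex 488/Em 500-530) after overnight compound treatment at 37 deg C flags inhibition of Vif-driven A3F-eYFP loss in stable HeLa A3F-eYFP/Vif cells seeded overnight beforehand.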
Vif-A3G inh: blocks the Vif interaction with human APOBEC3G; HeLa A3G-eYFP + Vif (tagged APOBEC3G with the HIV-1 protein that degrades it), YFP fluorescence, overnight; Potency, µM (doses to about 46.1 µM), inactives show at the highest dose activity, negative = active, most hits filed as inhibitors; 410,000 compounds, 0.076% hits; further: on the % scale 0 is the no-effect control and ±100 the full control effect; nearly all actives have a fitted effect of over 60% in size
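Read-out is eYFP fluorescence (Ex 488/Em 500-530) from Vif-expressing HeLa A3G-eYFP cells; more signal means A3G escaped Vif-mediated degradation. Cells plated overnight, compound pinned in, incubated overnight at 37 deg C.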
VDR inh: blocks the human vitamin D receptor | 400,000 compounds, 0.93% hits | Potency, µM, for the others: max response, negative = inhibition, hits mostly inhibitors | VDR-SRC2-3 peptide fluorescence polarization, 2 h | P11473; further: on the % scale 0 is the no-effect control and ±100 the full control effect
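Inhibition of the VDR/SRC2-3 peptide interaction is quantified by fluorescence polarization. Compounds (23 nl, pintool) incubate with the reagents for 2 hours at ambient room temperature.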
TrxR1 substrate: substrates of rat thioredoxin reductase 1 | AID 588456 | O89049 | purified TrxR1 substrate turnover, NADPH consumption readout | Potency, µM (series often up to 114 µM), for inactives: at the highest dose activity change, negative = substrate turnover | 390,000 compounds, 0.01% hits; further: on the % scale 0 is the no-effect control and ±100 the full control effect; nearly all actives have a fitted effect of over 50% in size
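Rat TrxR1, dispensed at 90 nM, was prereduced with 400 uM NADPH (final) for 5 min at ~22 deg C, then incubated with compound 15 min before 400 uM selenite. A first-read NADPH fluorescence drop versus no-compound background flagged substrates.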
Active calls of the source: *; ! = a repeat was not active; [ ] = dose if it differs, or a comment. The list is not random: actives were taken first. Their share in the collection is about 1.8%. The call rests on the fitted dose curve; in most records, active means well fitted curve in the direction sought with a large enough effect; inconclusive means small, poorly fitted or top-dose-only effect, or another doubt; inactive means no such curve, though single readings can be large; an effect the other way counts as inactive or inconclusive. Potency means the concentration at half of the fitted maximal effect.

`Cc1nc(N2CCCC2)c2c(C(=O)Nc3ccc(C)c(Cl)c3)c(C)oc2n1` gave rTrxR1 inhibitor 5%, Vif-A3F inh -7%, Vif-A3G inh 3%, VDR inh 8% and TrxR1 substrate -2%.
COc1ccc(C(C)=O)cc1COC(=O)CNC(=O)c1ccccc1F was read as rTrxR1 inhibitor 16µM*, Vif-A3F inh -23%, Vif-A3G inh 0%, VDR inh -13% and TrxR1 substrate 0%.
CC(=O)/C(N=Nc1cc(C)ccc1O)=C(\C)O was read as rTrxR1 inhibitor 17%[57.1 µM], Vif-A3F inh 25µM*, Vif-A3G inh inconclusive, VDR inh -2% and TrxR1 substrate -9%[57.1 µM].
Screening CCCCOc1c(Br)cc(/C=C2\N=C(C)OC2=O)cc1OCC returned rTrxR1 inhibitor 40µM*, Vif-A3F inh -6%, Vif-A3G inh 0%, VDR inh inconclusive and TrxR1 substrate 1%.
For COc1cc2nc(/C=C/c3ccc(N(C)C)cc3)sc2cc1SC the results were rTrxR1 inhibitor 11%[57.1 µM], Vif-A3F inh 8.9µM*, Vif-A3G inh inconclusive, VDR inh -6% and TrxR1 substrate 0%[57.1 µM].
For COc1ccccc1NS(=O)(=O)c1cc(N)ccc1N1CCCC1 the results were rTrxR1 inhibitor -1%, Vif-A3F inh 0%, Vif-A3G inh -2%, VDR inh 89µM* and TrxR1 substrate 3%.
Screening O=C(NCCCO)C(=O)NCC(c1ccc2c(c1)OCO2)N1CCOCC1 (centres undefined) returned rTrxR1 inhibitor 22%[57.1 µM], Vif-A3F inh 0%, Vif-A3G inh 2%, VDR inh -2% and TrxR1 substrate 10%[57.1 µM].
For O=C1/C(=C\c2ccc(O)c(O)c2)SC(=S)N1Cc1ccccc1 the results were rTrxR1 inhibitor -3%[57.1 µM], Vif-A3F inh inconclusive, Vif-A3G inh 22µM*, VDR inh -2% and TrxR1 substrate -2%[57.1 µM].
For O=C1CCCC(=O)C1CS(=O)(=O)c1ccccc1 the results were rTrxR1 inhibitor -29%[57.1 µM], Vif-A3F inh -3%, Vif-A3G inh -1%, VDR inh 40µM* and TrxR1 substrate 0%[57.1 µM].
`CCOc1ccccc1N(C)C(=O)Cn1cnc2onc(-c3ccc(F)cc3)c2c1=O` gave rTrxR1 inhibitor 5%, Vif-A3F inh 4%, Vif-A3G inh 2%, VDR inh 15% and TrxR1 substrate -9%.
For O=C(Nc1ccc(F)cc1F)c1ccc(-n2cnc3cccnc32)cc1 the results were rTrxR1 inhibitor 12%, Vif-A3F inh 7%, Vif-A3G inh -2%, VDR inh 13% and TrxR1 substrate 0%.
For CCCCCCCC/C=C\CCCCCCCC(=O)NCCc1ccc(O)c(O)c1 the results were rTrxR1 inhibitor 27µM*!, Vif-A3F inh -8%, Vif-A3G inh -26%, VDR inh inconclusive and TrxR1 substrate inconclusive.
`Cc1ccc(C(=O)/C=C/c2ccc(Br)cc2)o1` gave rTrxR1 inhibitor -4%, Vif-A3F inh 1%, Vif-A3G inh -13%, VDR inh inconclusive and TrxR1 substrate 5%.
COc1cccc(-c2cncnc2NCc2cccs2)c1 was read as VDR inh -17%.
For CCOCCCNC(=O)NC(CCC(C)C)c1c(-n2cccc2)sc2c1CCN(C)C2 (centres undefined) the results were rTrxR1 inhibitor -12%, Vif-A3F inh -18%, Vif-A3G inh 8%, VDR inh 10% and TrxR1 substrate -11%.
CN(Cc1nccn1C)C(=O)c1cc(COc2cccc(C(F)(F)F)c2)on1 was read as rTrxR1 inhibitor 16%[57.1 µM], Vif-A3F inh -1%, Vif-A3G inh 6%, VDR inh -8% and TrxR1 substrate 6%[57.1 µM].
For Cc1nc(S(=O)(=O)c2ccc(Cl)cc2)c(N(C)C)o1 the results were rTrxR1 inhibitor 4µM*, Vif-A3F inh 1%, Vif-A3G inh 1%, VDR inh 3% and TrxR1 substrate 6%.
O=C1/C(=C\c2cccc(O)c2O)SC(=S)N1Cc1ccccc1 was read as rTrxR1 inhibitor -9%, Vif-A3F inh 0%, Vif-A3G inh -12%, VDR inh -29% and TrxR1 substrate -3%.
`Cc1cccc(N=C2NC(=O)/C(=C/C=C/c3ccco3)S2)c1C` gave rTrxR1 inhibitor inconclusive, Vif-A3F inh -14%, Vif-A3G inh inconclusive, VDR inh inconclusive and TrxR1 substrate -16%.
Cc1ccc(S(=O)(=O)Nc2nc3ccccc3nc2NCc2ccco2)cc1 was read as rTrxR1 inhibitor 8.9µM*, Vif-A3F inh inconclusive, Vif-A3G inh -9%, VDR inh -2% and TrxR1 substrate 18%.
`CCC(=O)Nc1ccc(SC#N)cc1C` gave rTrxR1 inhibitor 65%, Vif-A3F inh -24%, Vif-A3G inh -6%, VDR inh -35% and TrxR1 substrate 12%.
Screening CC(C)(C)n1ncc2c(=O)n(Cc3ccc(F)c(F)c3F)cnc21 returned rTrxR1 inhibitor 27%, Vif-A3G inh 0% and TrxR1 substrate 9%.
For COc1cc2ccc(=O)oc2cc1O the results were rTrxR1 inhibitor -5%[57.1 µM], Vif-A3F inh -4%, Vif-A3G inh 0%, VDR inh 6% and TrxR1 substrate 619%[57.1 µM].
For C[C@@H]1[C@H](c2ccccc2)OCCS(=O)(=O)N1Cc1ccc(Cl)cc1 the results were rTrxR1 inhibitor 25%, Vif-A3G inh 3% and TrxR1 substrate 4%.
`CC(=O)C1=C(C)NC(SCC(=O)c2ccc(Cl)cc2)=C(C#N)C1c1ccco1` (centres undefined) gave rTrxR1 inhibitor inconclusive, Vif-A3F inh 25µM*, Vif-A3G inh inconclusive, VDR inh 19% and TrxR1 substrate 4%.
`C=CCNc1oc(-c2ccco2)nc1S(=O)(=O)c1ccccc1` gave rTrxR1 inhibitor 45µM*, Vif-A3F inh 4%, Vif-A3G inh -3%, VDR inh -13% and TrxR1 substrate 2%.
O=C(CCl)N=c1sccn1Cc1cccc2ccccc12 was read as rTrxR1 inhibitor inconclusive, Vif-A3F inh -5%, Vif-A3G inh inconclusive, VDR inh -12% and TrxR1 substrate 5%.
Cc1cc(N(C)C)cc(C)c1/C=C/c1ccnc2ccccc12 was read as rTrxR1 inhibitor 6%, Vif-A3G inh inconclusive and TrxR1 substrate -4%.
For CCN1CCOC(=O)C1CC(=O)Nc1cc(Cl)ccc1OC (centres undefined) the results were rTrxR1 inhibitor 11µM*, Vif-A3F inh 5%, Vif-A3G inh -4%, VDR inh -22% and TrxR1 substrate 7%.
For Cc1cc(Sc2ccc([N+](=O)[O-])cn2)ccc1Br the results were rTrxR1 inhibitor 12%[57.1 µM], Vif-A3F inh 15%, Vif-A3G inh -8%, VDR inh -24% and TrxR1 substrate 6%[57.1 µM].
